PubChem BioAssay AID590 (National Center for Advancing Translational Sciences (NCATS), 2007)
Among all 59,000 compounds or so, about 6,500 (11%) were called active. About 15% were inconclusive and are not listed. Cut-off read from the data, not from the text of the source: active = max dye-equivalent concentration above about 10 nM; inconclusive = mostly about 1.1 nM to 9.6 nM; inactive = weaker than that. The entries come from a sample that favours actives as a whole.

Assay: qHTS Assay for Spectroscopic Profiling in A350 Spectral Region
Settings: Compound autofluorescence, 340/450 nm, Alexa 350 dye-equivalents; stronger effect = higher value
From the text: NIH Molecular Libraries Screening Centers Network [MLSCN]
NIH Chemical Genomics Center [NCGC]
Occasionally, the artifactual effect may originate from the compounds own spectral or other biophysical properties which generally tend to track its assay concentration. Pre-screening/profiling the library with respect to the compounds spectral properties should help one exclude false positives early on. While the most informative fluorescent profiling data set is obtained by performing a full excitation and emission scan of each well by using a monochromator-based plate reader, such an approach is practical only on a very limited scale as scanning each well requires long time. An alternative approach, applied here, is to perform plate reader scans using selected excitation and emission wavelength pairs to generate a multidimensional relational database that correlates compound concentration and the respective relative fluorescence intensity at a given wavelength set. A standard curve of Alexa 350 (A 350) present on each plate as six-point concentration series, was used to compute a normalized fluorescence response, termed dye-equivalent concentration, for each compound at each concentration.
NCGC Assay Protocol Summary:
100 mM Tris buffer, pH 8.0
The wells in columns 1 through 4 of a Kalypsys polypropylene 1536-well compound plate were filled with standard solutions of fluorophore corresponding to the spectral region of interest. Solutions of A 350 were placed in the following wells: I1, J1: 3 mM, I2, J2: 300 uM, I3, J3: 30 uM, I4, J4: zero (DMSO), K1, L1: 3 uM, K2, L2: […], K3, L3: 300 nM, K4, L4: zero (DMSO).
Six uL of buffer were dispensed to 1536-well Greiner black plates. Compounds and dye standards (23 nL) were transferred via Kalypsys PinTool. The plates were incubated for 15 min at room temperature, and then read on ViewLux (Perkin-Elmer) High-throughput CCD imager using 340 nm and 450 nm excitation and emission filter set.
Keywords: NIH Roadmap, MLSCN, MLI, MLSMR, qHTS, NCGC, A350, A-350, Fluorescent Profiling.

Max dye-equivalent concentration, inactive:
FC(F)(F)c1cccc(Nc2ncnc3ccccc23)c1
CC(C)(C)n1nnc(CCc2nnn(C(C)(C)C)n2)n1
CC(C)CCNC(=O)C1CCCN(S(=O)(=O)c2ccc(F)cc2)C1 (stereo unspecified)
Cc1noc(C)c1COC(=O)Cn1c(C)nc2ccccc21
CCOc1ccc(CNC(=O)C2CC(=O)N(C3CCCC3)C2)cc1OC (stereo unspecified)
O=C(Nc1cc(C(F)(F)F)ccc1Cl)c1cc(C2CC2)on1
Cn1c(=O)c2c(nc(CN3CCOCC3)n2Cc2ccccc2)n(C)c1=O
Cc1cc(NC(=O)Cn2nc(C(F)(F)F)c3c2CCCC3)no1
COc1ccc(S(=O)(=O)Nc2c(C)n(C)n(-c3ccccc3)c2=O)cc1
Cn1c(CCN2CCCCCC2)nc2cc(NC(=O)Nc3ccccc3)ccc21
CCOC(=O)Cn1c2c(c(-c3ccccc3OC)cc1=O)CCCC2
C=CCn1c(=O)c2ccccc2n2c(SCC(=O)N3CCCc4ccccc43)nnc12
CCOCCCNC(=O)c1c[nH]c2cc(C)ccc2c1=O
O=C(CSc1nc2cc3c(cc2c(=O)n1CCC1=CCCCC1)OCO3)NCc1ccco1
Cc1cc(C(=O)OCC(=O)NCc2ccco2)c(C)n1-c1ccccc1
O=C(Nc1cccc(F)c1)N1CC2(CCN(C(=O)c3csnn3)CC2)C1
O=C(O)CN(Cc1ccco1)S(=O)(=O)c1ccc(F)cc1
CCOc1ccc(CN(Cc2ccco2)C(c2cccs2)c2nnnn2C(C)(C)C)cc1 (stereo unspecified)
CN(C)c1ccc(CNC23CN4CN(CN(C4)C2)C3)cc1
O=C(Nc1ccc(Cl)cn1)Nc1cccs1
O=C(c1ccccc1)c1cccn1CC(=O)N1CCN(c2ccc(F)cc2)CC1
CC(=O)N(CN1C(=O)C2CC=CCC2C1=O)c1cccc(Cl)c1 (stereo unspecified)
CCn1c(COc2cccc(OC)c2)nnc1SCC(=O)N1CCOCC1
CCCCCOC(=O)C1=C(C)Nc2nnnn2C1c1ccc(OC)c(OC)c1OC (stereo unspecified)
CC(=O)O[C@]1(C(C)=O)CC[C@@H]2[C@@H]3C=C(C)C4=CC(=O)CC[C@@]4(C)[C@H]3CC[C@]21C
O=S(=O)(NCc1ccccc1Cl)c1cnc[nH]1
Cc1ccc(S(=O)(=O)Nc2ccccc2CNc2c(C)n(C)n(-c3ccccc3)c2=O)cc1
COc1ccc(S(=O)(=O)N2CCCC2)c(C)c1C
CC(C(=O)Nc1ccccc1-c1ccccc1)N1CCOCC1 (stereo unspecified)
CCOC(=O)C1=C(CNC2CCCCC2)NC(=O)NC1c1cc(C)ccc1C (stereo unspecified)
Cc1ccccc1OCCC(=O)Nc1c(C)n(C)n(-c2ccccc2)c1=O
Cc1ccc2nc(S(=O)(=O)O)[nH]c2c1
O=C(NCc1ccccn1)c1c(O)c2c([nH]c1=O)CCCC2
CC(=O)c1cc(-c2ccccc2)[nH]c1N1CCCC1
CC(=O)C1C(c2cccc(Oc3ccccc3)c2)NC(=O)NC1(O)C(F)(F)F (stereo unspecified)
COc1ccc(N2C(=O)CCC(C(=O)N(C)C3CCCCC3)C2c2ccc(OC)c(OC)c2)cc1 (stereo unspecified)
Cc1cc(NC(=O)CCC(=O)N(c2cccc(F)c2)C(C(=O)NC2CCCC2)c2ccncc2)no1 (stereo unspecified)
Cn1cccc1C(=O)N1CCC[C@@]2(CCN(Cc3nccs3)C2)C1
O=C(c1cccs1)N1CCCC(c2nc(-c3ccc(F)cc3)no2)C1 (stereo unspecified)
CN(Cc1ccco1)c1cc(-c2ccccc2C(F)(F)F)ncn1
Cc1ccc(CN2C(=O)CCC2C(=O)NCCCN2CCCCC2C)cc1 (stereo unspecified)
O=C(NCCSc1ccccc1)c1ccco1
O=C(CSc1nnc(-c2cccs2)n1-c1ccccc1)N1CCN(C(=O)c2ccco2)CC1

Max dye-equivalent concentration, active:
O=c1[nH][nH]c(=O)c2cc(N3CCCC3)ccc12 47 nM
O=C(NC1CCCCC1)c1ccc2c(=O)n(CC3CCCO3)c(=O)[nH]c2c1 (stereo unspecified) 15 nM
O=C1c2cccc3cccc(c23)N1CN1CCN(c2ccccn2)CC1 16 nM
c1ccc(-c2cn3cccnc3n2)cc1 4800 nM
CC(C)Cn1c(CCC(=O)O)ccc1-c1cccs1 410 nM
COCCCn1c2nc3ccccc3nc2c2c(=O)n(Cc3ccc(Cl)cc3)c(C)nc21 380 nM
O=c1oc2c(CN3CCCCC3)c(O)ccc2c2c1CCCCC2 13000 nM
CCOc1cc(-c2nc3cc(C)ccn3c2NCC2CCCO2)ccc1O (stereo unspecified) 78 nM
Cc1ccc(S(=O)(=O)C(C#N)c2nc3ccccc3nc2N2CCCC2)cc1C (stereo unspecified) 190 nM
CNC(=O)c1cc2c(ccc3ccccc32)oc1=N 11000 nM
CCC(=O)Nc1ccc(C(=O)Nc2ccc3c(c2)C(=O)N(CC2CCCO2)C3=O)cc1 (stereo unspecified) 150 nM
O=c1oc2cc(O)ccc2cc1-c1ccc(F)cc1 100 nM
COC(=O)COc1ccc2oc(=O)cc(C)c2c1 28 nM
